Test results taken from PubChem BioAssay (EPA / NIEHS).
Results filed as inconclusive are left out. Activity calls are given as the source filed them. Rule for the calls, unless noted: active = hit-call score of the fitted dose curve at least 0.9, where 1 is the maximum; inconclusive = response in the unintended direction; inactive = score below 0.9.

Columns and labels:
PGR (gene 5241) [1] = biological target: PGR (gene 5241) (UniProt P06401); test: TOX21_PR_BLA_Followup_Antagonist_ratio: Tox21 HEK293 Progesterone Receptor (PR) Antagonism Beta-lactamase Follow-Up Assay, Ratio (AID 2283934)
Method in brief: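 PR-UAS-bla HEK293T cells in medium with 2% charcoal-stripped FBS were treated with compounds plus 1 nM (final) promegestone (R5020) for 16 hr at 37C. LiveBLAzer B/G FRET substrate was then added for 2 h at room temperature; signal is cleaved/uncleaved substrate ratio versus DMSO.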

[2] = TOX21_PR_BLA_Followup_Agonist_viability: Viability Assessment in the Tox21 HEK293 Progesterone Receptor (PR) Agonism Beta-lactamase Follow-Up Assay (AID 2283935);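 note: signal loss means lower viability so actives are cytotoxic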
Method in brief: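 PR-UAS-bla HEK293T cells in 2% charcoal-stripped FBS medium, compound added after 6 hr plating, 16 hr at 37C/5% CO2. After bla FRET read, CellTiter-Glo added; luminescence read after 30 min at room temperature; signal loss marks cytotoxicity.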

[3] = TOX21_PR_BLA_Followup_Antagonist_viability: Viability Assessment in the Tox21 HEK293 Progesterone Receptor (PR) Antagonism Beta-lactamase Follow-Up Assay (AID 2283936);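 note: hits lower the luminescence signal meaning cytotoxicity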
Method in brief: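 PR-UAS-bla HEK293T cells (3,000/well, 2% charcoal-stripped FBS) given compound plus R5020 agonist, 16 h at 37C. CellTiter-Glo added after bla read, 30 min at room temperature; luminescence loss indicates cytotoxicity.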

PGR (gene 5241) [4] = biological target: PGR (gene 5241) (UniProt P06401); test: TOX21_PR_LUC_Followup_Antagonist: Tox21 HEK293 Progesterone Receptor (PR) Antagonism Luciferase Follow-Up Assay (AID 2283938);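 note: curve fitted upward as signal gain over DMSO baseline despite antagonist label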
Method in brief: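 HEK293-PR-A-luc cells were precultured 5 days in medium with 10% charcoal-stripped FBS, seeded 3,000/well, then exposed to compounds in DMSO for 16 h at 37C. Luciferase was read by ONE-Glo luminescence after 30 min at room temperature.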

[5] = TOX21_PR_LUC_Followup_Agonist_viability: Viability Assessment in the Tox21 HEK293 Progesterone Receptor (PR) Agonism Luciferase Follow-Up Assay (AID 2283941);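 note: loss of signal means cytotoxicity so actives lower viability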
Method in brief: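 HEK293-PR-A-luc cells, pre-cultured 5 days in 10% charcoal-stripped FBS, were seeded at 3,000 cells/well, rested 5 h at 37C, then given compound in DMSO for 16 h at 37C. Cellular ATP was read by CellTiter-Glo luminescence; signal loss indicates cytotoxicity.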

[6] = biological target: Thyroid hormone receptor alpha (Rattus norvegicus) + Thyroid hormone receptor beta (Rattus norvegicus) (UniProt P18113+P63059); test: TOX21_TR_LUC_GH3_Antagonist_Followup: Tox21 GH3 Thyroid Hormone Receptor Antagonism Luciferase Follow-Up Assay (AID 2283942)
Method in brief: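 Antagonist mode: GH3 cells seeded 1,500/well, compounds at 15 concentrations (92 uM to 5nM final) plus T3 at 1.0 nM final, 24 h at 37C. Luciferase read with ONE-Glo after 30 min at room temperature.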

THRA (gene 7067) = THRA (gene 7067) (UniProt P10827); test: TOX21_TRA_COA_Antagonist_Followup_ratio: Tox21 Thyroid Hormone Receptor alpha Antagonism through Coactivator Recruitment Follow-Up Assay, Ratio (AID 2283953)
Method in brief: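 This follow-up to the GH3 luciferase screen checks specificity in a cell-free format. It measures SRC-2 coactivator peptide binding to TRα LBD by TR-FRET and scores loss of ratio signal relative to DMSO.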

THRB (gene 7068) [7] = biological target: THRB (gene 7068) (UniProt P10828); test: TOX21_TRB_BLA_Antagonist_Followup_ratio: Tox21 Thyroid Hormone Receptor beta Antagonism Beta-lactamase (BLA) Follow-Up Assay, Ratio (AID 2283958)
Method in brief: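 GAL4-DBD/human TRβ-LBD fusion in GeneBLAzer UAS-bla HEK293T cells, 3,000 cells/well in phenol red-free DMEM with 2% charcoal-stripped FBS; compounds at 11 concentrations in triplicate, 18 h at 37C. CCF4-AM substrate 2 h, 460:530 nm ratio relative to DMSO.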

[8] = TOX21_TRB_BLA_Antagonist_Followup_viability: Viability Assessment in the Tox21 Thyroid Hormone Receptor beta Antagonism Beta-lactamase (BLA) Follow-Up Assay (AID 2283961)
Method in brief: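 HEK293T cells stably expressing GAL4-DBD/human TRβ-LBD with UAS-bla reporter, 3,000 cells/well in phenol red-free DMEM, 2% charcoal-stripped FBS. Compounds at 11 concentrations in triplicate, 18 h at 37C/5% CO2; viability by CellTiter-Glo luminescence after 30 min at room temperature.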

THRB (gene 7068) [9] = biological target: THRB (gene 7068) (UniProt P10828); test: TOX21_TRB_COA_Antagonist_Followup_ratio: Tox21 Thyroid Hormone Receptor beta Antagonism through Coactivator Recruitment Follow-Up Assay, Ratio (AID 2283967)
Method in brief: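 Cell-free TR-FRET: GST-TRb LBD (5.0 nM) with fluorescein-SRC-2 peptide (200 nM) and Tb anti-GST antibody (2 nM), 0.10% BSA. 520:495 nm emission ratio normalized to DMSO (0%) and T3 (100%).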

[10] = CEETOX_H295R_11DCORT_noMTC: CeeTox H295R High-throughput Steroidogenesis Assay for 11-Deoxycortisol (11DCORT), maximum tolerated concentration (MTC) filtered results only (AID 2283911; active = hit-call score of the fitted dose curve at least 0.9, where 1 is the maximum; inactive = score below 0.9); details: actives raise or lower the signal
Method in brief: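 HPLC-MS/MS read-out of 11-deoxycortisol after MTBE extraction of H295R medium. Cells: forskolin 10 uM pre-stimulation 48 h, chemical 48 h, 0.1% DMSO final. Bidirectional fit vs DMSO baseline; no MTC filtering.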

[11] = CEETOX_H295R_OHPREG_noMTC: CeeTox H295R High-throughput Steroidogenesis Assay for OH-Pregnenolone (OHPREG), maximum tolerated concentration (MTC) filtered results only (AID 2283912; active = hit-call score of the fitted dose curve at least 0.9, where 1 is the maximum; inactive = score below 0.9); details: actives raise or lower the signal
Method in brief: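 H295R cells prestimulated 48 h with 10 uM forskolin, then exposed 48 h to compound (0.1% DMSO). 17alpha-hydroxypregnenolone in medium measured by MTBE extraction and HPLC-MS/MS; bidirectional fit vs DMSO, concentrations not MTT/MTC-filtered.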

[12] = CEETOX_H295R_OHPROG_noMTC: CeeTox H295R High-throughput Steroidogenesis Assay for OH-Progesterone (OHPROG), maximum tolerated concentration (MTC) filtered results only (AID 2283914; active = hit-call score of the fitted dose curve at least 0.9, where 1 is the maximum; inactive = score below 0.9); details: actives raise or lower the signal
Method in brief: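 H295R cells prestimulated 48 h with 10 uM forskolin, then exposed 48 h to chemical (0.1% DMSO final). 17alpha-hydroxyprogesterone in medium quantified by HPLC-MS/MS after MTBE extraction; bidirectional fitting versus DMSO, concentrations not MTC-filtered.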

[13] = CEETOX_H295R_CORTISOL_noMTC: CeeTox H295R High-throughput Steroidogenesis Assay for Cortisol, maximum tolerated concentration (MTC) filtered results only (AID 2283916; active = hit-call score of the fitted dose curve at least 0.9, where 1 is the maximum; inactive = score below 0.9); details: actives raise or lower the signal
Method in brief: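 H295R human adrenal cells prestimulated 48 h with 10 uM forskolin, then exposed 48 h to chemical in 0.1% DMSO; cortisol in medium quantified by HPLC-MS/MS; bidirectional fit vs DMSO baseline, concentrations not MTT-filtered for MTC.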

[14] = CEETOX_H295R_CORTIC_noMTC: CeeTox H295R High-throughput Steroidogenesis Assay for Corticosterone (CORTIC), maximum tolerated concentration (MTC) filtered results only (AID 2283917; active = hit-call score of the fitted dose curve at least 0.9, where 1 is the maximum; inactive = score below 0.9); details: actives raise or lower the signal
Method in brief: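 H295R adrenal cells pre-stimulated 48 h with 10 uM forskolin, then exposed 48 h to chemical in 0.1% DMSO; corticosterone in medium quantified by HPLC-MS/MS, fitted bidirectionally versus DMSO without MTT-based concentration filtering.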

[15] = CEETOX_H295R_DOC_noMTC: CeeTox H295R High-throughput Steroidogenesis Assay for DOC, maximum tolerated concentration (MTC) filtered results only (AID 2283918; active = hit-call score of the fitted dose curve at least 0.9, where 1 is the maximum; inactive = score below 0.9); details: actives raise or lower the signal
Method in brief: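 H295R cells prestimulated 48 h with 10 uM forskolin, then exposed 48 h to chemical in 0.1% DMSO. 11-Deoxycorticosterone in medium measured by MTBE extraction and HPLC-MS/MS; bidirectional fit vs DMSO, no MTC filter.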

[16] = CEETOX_H295R_PROG_noMTC: CeeTox H295R High-throughput Steroidogenesis Assay for Progesterone (PROG), maximum tolerated concentration (MTC) filtered results only (AID 2283920; active = hit-call score of the fitted dose curve at least 0.9, where 1 is the maximum; inactive = score below 0.9); details: actives raise or lower the signal
Method in brief: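 H295R cells, prestimulated 48 h with 10 uM forskolin, exposed 48 h to chemical in 0.1% DMSO. Medium progesterone quantified by MTBE extraction and HPLC-MS/MS; bidirectional fit versus DMSO, concentrations not MTT-filtered.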

[17] = TOX21_PR_LUC_Followup_Antagonist_viability: Viability Assessment in the Tox21 HEK293 Progesterone Receptor (PR) Antagonism Luciferase Follow-Up Assay (AID 2283940)
Method in brief: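 HEK293-PR-A-luc cells, precultured 5 days in assay medium with 10% charcoal-stripped FBS, were seeded at 3,000 cells/well, treated with compounds in DMSO for 16 h at 37C, and viability was read as cellular ATP by CellTiter-Glo luminescence.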

[18] = CEETOX_H295R_ESTRADIOL_noMTC: CeeTox H295R High-throughput Steroidogenesis Assay for Estradiol, maximum tolerated concentration (MTC) filtered results only (AID 2283919; active = hit-call score of the fitted dose curve at least 0.9, where 1 is the maximum; inactive = score below 0.9); details: actives raise or lower the signal
Method in brief: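 H295R human adrenal cells pre-stimulated 48 h with 10 uM forskolin, then exposed 48 h to chemical (0.1% DMSO final). Estradiol in medium measured by HPLC-MS/MS after MTBE extraction and dansyl derivatization; bidirectional fit versus DMSO, concentrations not MTT-filtered.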

[19] = CEETOX_H295R_ESTRONE_noMTC: CeeTox H295R High-throughput Steroidogenesis Assay for Estrone, maximum tolerated concentration (MTC) filtered results only (AID 2283921; active = hit-call score of the fitted dose curve at least 0.9, where 1 is the maximum; inactive = score below 0.9); details: actives raise or lower the signal
Method in brief: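 H295R cells prestimulated 48 h with 10 uM forskolin, then exposed 48 h to chemical in 0.1% DMSO; medium estrone measured by HPLC-MS/MS after MTBE extraction and dansyl derivatization, fitted bidirectionally versus DMSO without MTT-based MTC filtering.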

Measured: AC50

PGR (gene 5241), sequence (P06401 whole entry, looked up): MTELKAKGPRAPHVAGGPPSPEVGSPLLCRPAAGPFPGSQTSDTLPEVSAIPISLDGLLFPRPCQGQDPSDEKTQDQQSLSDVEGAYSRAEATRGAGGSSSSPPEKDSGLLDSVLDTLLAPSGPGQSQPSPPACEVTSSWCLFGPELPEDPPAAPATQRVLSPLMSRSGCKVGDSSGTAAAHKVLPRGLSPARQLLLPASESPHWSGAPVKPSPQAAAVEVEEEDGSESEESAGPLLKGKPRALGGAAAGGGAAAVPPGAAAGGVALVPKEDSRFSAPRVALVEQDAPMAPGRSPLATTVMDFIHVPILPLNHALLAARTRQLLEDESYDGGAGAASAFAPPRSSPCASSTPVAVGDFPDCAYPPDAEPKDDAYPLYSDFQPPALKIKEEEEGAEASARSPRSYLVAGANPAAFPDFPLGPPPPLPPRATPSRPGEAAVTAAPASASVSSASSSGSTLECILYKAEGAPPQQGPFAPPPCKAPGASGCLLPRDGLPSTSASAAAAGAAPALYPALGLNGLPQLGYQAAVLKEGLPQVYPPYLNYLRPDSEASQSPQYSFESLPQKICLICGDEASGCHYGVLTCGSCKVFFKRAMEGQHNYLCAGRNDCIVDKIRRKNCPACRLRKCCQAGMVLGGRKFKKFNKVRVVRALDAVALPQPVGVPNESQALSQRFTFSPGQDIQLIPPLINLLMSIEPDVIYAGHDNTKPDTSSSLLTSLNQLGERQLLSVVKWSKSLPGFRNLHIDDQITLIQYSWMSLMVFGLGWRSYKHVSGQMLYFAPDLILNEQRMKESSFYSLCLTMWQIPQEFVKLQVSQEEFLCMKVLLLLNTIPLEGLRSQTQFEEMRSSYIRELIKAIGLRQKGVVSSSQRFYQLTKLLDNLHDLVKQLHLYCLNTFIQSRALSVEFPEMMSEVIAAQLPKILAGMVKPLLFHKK
THRB (gene 7068), sequence (P10828 whole entry, looked up, the tested form may be a part): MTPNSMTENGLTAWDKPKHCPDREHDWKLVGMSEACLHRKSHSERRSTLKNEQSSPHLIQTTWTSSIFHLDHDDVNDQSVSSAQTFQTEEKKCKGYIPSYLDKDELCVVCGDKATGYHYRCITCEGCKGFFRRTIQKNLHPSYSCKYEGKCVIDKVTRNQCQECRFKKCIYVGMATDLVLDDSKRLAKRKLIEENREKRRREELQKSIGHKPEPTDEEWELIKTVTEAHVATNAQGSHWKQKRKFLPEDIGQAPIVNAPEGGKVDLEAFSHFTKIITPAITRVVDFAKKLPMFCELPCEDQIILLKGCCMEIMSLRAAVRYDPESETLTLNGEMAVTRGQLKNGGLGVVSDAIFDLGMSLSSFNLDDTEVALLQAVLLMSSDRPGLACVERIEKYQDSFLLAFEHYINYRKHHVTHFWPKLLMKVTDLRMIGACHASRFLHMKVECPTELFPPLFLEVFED
THRA (gene 7067), sequence (P10827 whole entry, looked up, the tested form may be a part): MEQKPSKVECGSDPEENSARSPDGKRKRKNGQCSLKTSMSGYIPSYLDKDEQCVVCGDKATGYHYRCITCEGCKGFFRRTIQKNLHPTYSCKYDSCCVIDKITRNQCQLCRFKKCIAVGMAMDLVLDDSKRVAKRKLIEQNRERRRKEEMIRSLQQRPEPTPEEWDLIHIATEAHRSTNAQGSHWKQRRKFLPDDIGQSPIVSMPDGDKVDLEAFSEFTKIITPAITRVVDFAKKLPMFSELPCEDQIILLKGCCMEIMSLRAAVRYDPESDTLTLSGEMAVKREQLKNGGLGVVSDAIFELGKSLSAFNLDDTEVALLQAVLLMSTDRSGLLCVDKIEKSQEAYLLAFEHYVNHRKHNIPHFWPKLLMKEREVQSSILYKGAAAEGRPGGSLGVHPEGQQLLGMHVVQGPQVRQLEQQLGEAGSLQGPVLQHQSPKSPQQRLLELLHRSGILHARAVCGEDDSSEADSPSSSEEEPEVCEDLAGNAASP

ClC1C(Cl)C(Cl)C(Cl)C(Cl)C1Cl (stereo not drawn)
inactive: PGR (gene 5241) [1] | [2] | [3] | PGR (gene 5241) [4] | [5]

CC1(c2ccc(Oc3ccccc3)cc2)OC(=O)N(Nc2ccccc2)C1=O (stereo not drawn)
inactive: THRA (gene 7067) | THRB (gene 7068) [7] | THRB (gene 7068) [9]
active: [6] 25.7 µM | [8] 22 µM

CCS(=O)(=O)c1cccnc1S(=O)(=O)NC(=O)Nc1nc(OC)cc(OC)n1
inactive: [10] | [11] | [12] | [13] | [14]
active: [15] 7.07 µM | [16] 16.7 µM

COP(=S)(OC)Oc1ccc([N+](=O)[O-])cc1
inactive: [2] | [3] | [17] | [5]
active: PGR (gene 5241) [1] 38.4 µM | PGR (gene 5241) [4] 33.5 µM

O=C(Nc1ccccc1)Nc1cnns1
inactive: [18] | [19]
active: [10] 35.2 µM | [11] 14.3 µM | [12] 37.8 µM | [13] 41.7 µM | [14] 31.8 µM | [15] 25.4 µM | [16] 34.7 µM

CCCN(CCOc1c(Cl)cc(Cl)cc1Cl)C(=O)n1ccnc1
inactive: [2] | [3] | [17] | [5]
active: PGR (gene 5241) [1] 32.3 µM | PGR (gene 5241) [4] 57.9 µM
